Most compounds without a hit are left out; they make up all but 17% or so of the library.
DT40 TDP1 no CPT = qHTS for Inhibitors of human tyrosyl-DNA phosphodiesterase 1 (TDP1): qHTS in cells in absence of CPT. AID 686978, 2013. 15% of 420,000 active. DT40 Tdp1-/- hTDP1 cells, no CPT, ATP luminescence, 48 h. Potency, µM (top dose mostly 46.2 µM), for the others: top-dose activity change, negative = growth inhibition, usual class: inhibitors; also: % is scaled to controls: 0 for no effect and ±100 for the full control effect; nearly all actives have a fitted effect of over 55% in size
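Seeded 400 DT40-hTDP1 cells/well (vehicle DMSO, no 20 nM CPT); pinned compounds; ≥48 hr at 37 °C; CellTiter-Glo luminescence as viability measure.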
TGFb SMAD3 inh = inhibitors of TGF-b signaling; HepG2 CAGA-GFP TGF-b/SMAD3 reporter, GFP fluorescence, 18 h; TGF-beta stimulated, 500 pg/mL final; Potency, µM (doses to about 46.1 µM), inactives show at the top dose activity, negative = inhibition, most hits filed as inhibitors; 1.2% of 410,000 active; also: % is scaled to controls: 0 for no effect and ±100 for the full control effect; nearly all actives have a fitted effect of over 65% in size
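HEPG2 CAGA-GFP reporter cells (1000/well, DMEM with 1% FBS) received compounds, then recombinant TGF-beta at 500 pg/mL final for 18 hours at 37 degrees C. Per-cell GFP summed per well was normalised to unstimulated and stimulated DMSO controls before curve fitting.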
DT40 TDP1 CPT = growth inhibition of DT40 Tdp1-/-;hTDP1 cells with camptothecin (screen for TDP1 inhibitors); AID 686979; Potency, µM (titrated, usually from 46.2 µM), inactives show at the top dose activity change, negative = growth inhibition, usual class: inhibitors; chicken DT40 Tdp1-/-;hTDP1 cells + 20 nM CPT, ATP luminescence, 48 h; 12% of 420,000 active; also: % is scaled to controls: 0 for no effect and ±100 for the full control effect; nearly all actives have a fitted effect of over 55% in size
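Chicken DT40 Tdp1-/- cells complemented with human TDP1, 400 cells/well, exposed to compounds plus 20 nM camptothecin for at least 48 h at 37 C; viability read as ATP content by CellTiter-Glo luminescence.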
HepG2 viability = kills HepG2 cells in TGF-b inhibitor counter-screen | 0.76% of 410,000 active | Potency, µM (highest dose often 46.1 µM), for inactives: top-dose activity change, negative = cytotoxicity, hits mostly cytotoxic | AID 588856 | HepG2 CAGA-GFP viability, ATP luminescence, 18 h
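CellTiter-Glo luminescence gave cytotoxicity after 18 hours at 37 degrees C. The cells were HepG2 CAGA-GFP in 1% FBS DMEM, stimulated with 500 pg/mL TGF-beta after compound addition. %Activity was normalised to no-cell wells (complete cell-killing) and DMSO (no toxicity), and curves were fitted and classified.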
HT1080-NT tox = kills 2HG-producing HT-1080-NT fibrosarcoma cells | 1.6% of 360,000 active | HT-1080-NT fibrosarcoma viability, CellTiter-Glo ATP luminescence, 48 h | Potency, µM (titrated, usually from 46.1 µM), for inactives: top-dose activity, negative = less viability, usual class: cytotoxic;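 also: NT is the 2HG producing partner of a matched IDH1 knockdown line; 0% = DMSO-treated cells and -100% = media-only wells without cells; nearly all actives have a fitted effect of over 55% in size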
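HT-1080-NT fibrosarcoma cells (2HG-overproducing), 750 cells/well in RPMI with 5% FBS, dosed after 2 h and incubated 48 h at 37C. CellTiter-Glo luminescence normalized to DMSO and no-cell wells; concentration-response curves fitted and classed.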
HT1080 IDH1KD tx = toxicity to HT-1080 IDH1 knockdown cells (counter line). HT-1080 IDH1 knockdown viability, ATP luminescence, 48 h. Potency, µM (doses to about 46.1 µM), inactives show at the highest dose activity, negative = toxicity, hits mostly cytotoxic. 2% of 360,000 active;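 also: 0% = DMSO wells and -100% = cell-free medium wells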
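Luminescent ATP read-out (CellTiter-Glo, 10 min at room temperature) after 48 h compound exposure at 37 °C gave viability of IDH1-knockdown HT-1080 cells. Activity was normalised to DMSO and cell-free wells, then fitted as concentration-response curves.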
An asterisk follows results filed as active; ? = inconclusive; / = no result given; [ ] = another dose, or the depositor's remark. Calls follow the shape of the dose curve; as a rule, active = well fitted curve in the direction sought with a large enough effect; inconclusive = small, poorly fitted or top-dose-only effect, or another doubt; inactive = no such curve, though single readings can be large; an effect the other way counts as inactive or inconclusive. Potency is read from the fitted curve at half-maximal effect.

SMILES	DT40 TDP1 no CPT	TGFb SMAD3 inh	DT40 TDP1 CPT	HepG2 viability	HT1080-NT tox	HT1080 IDH1KD tx
CC(C)c1ccc(NC(=O)c2ccc3c(c2)CCN3S(C)(=O)=O)cc1	8.2µM*	4%	21µM*	-6%	-29%	?
Cc1ccc(CNC(=O)C2CC3Cn4c(nc5cc6ccccc6cc54)C3N2C)o1 (stereo unspecified)	?	-13%	18µM*	2%	2%	-3%
CC(C)(O)C(=O)NNC(=S)Nc1ccc(F)c(Cl)c1	11%	12%	5%	3%	-4%	-16%
CC(=O)Oc1ccc2c(c1)OC(c1ccccc1)CC21CC(C)(C)NC(=S)N1 (stereo unspecified)	12µM*	3%	16µM*	1%	-6%	-7%
NC(=O)CC(NC(=O)Cc1cccc2ccccc12)c1ccc(NC2CCCC2)c([N+](=O)[O-])c1 (stereo unspecified)	-12%	-10%	3%	4%	16%	17%
O=C(C[n+]1ccncc1Cl)c1ccc(F)cc1	-25%	?	1%	-28%	/	/
CC(CC(=O)Nc1ccc2c(c1)OCCO2)c1ccccc1 (stereo unspecified)	-26%	13%	?	-1%	2%	-2%
COc1ccc(C(=O)c2cc(C(C)=O)c(Nc3ccccc3)s2)cc1	26µM*	0%	?	-12%	?	?
NC(=O)CSc1ncc2c(n1)-c1ccccc1N(Cc1ccc(F)cc1)S2(=O)=O	-14%	7%	-24%	3%	/	/
CC(=O)Nc1cccc(NC(=O)CSc2cn(CC(=O)N3CCCCCC3)c3ccccc23)c1	?	0%	18µM*	-21%	/	/
CC1Sc2ccc(S(=O)(=O)N3CCN(c4ccccc4)CC3)cc2NC1=O (stereo unspecified)	?	?	?	-19%	-13%	-2%
COc1cccc(OCCOCC(O)CN2CCN(Cc3ccc(Cl)cc3)CC2)c1 (stereo unspecified)	?	?	-26%	-25%	-2%	-9%
CCc1nc2ccc(C(=O)NCCOc3ccc(OC)cc3)cn2c1N(C)Cc1ccc(N(C)C)cc1	?	-8%	23µM*	-25%	?	26%
O=C(CCn1c(=O)[nH]c2ccsc2c1=O)N1CCN(c2ccc([N+](=O)[O-])cc2)CC1	?	-19%	16µM*	-4%	0%	-13%
Cc1c(C(=O)Nc2cc(S(=O)(=O)N3CCOCC3)ccc2N2CCN(C)CC2)oc2ccccc12	18µM*	-2%	?	-10%	-4%	-8%
O=C(CSCc1cccc(F)c1)NCc1ccccc1	12%	3%	16%	11%	0%	24%
CCc1ccc(OCCOCC(O)CN2CCN(Cc3ccc(Cl)cc3)CC2)cc1 (stereo unspecified)	?	?	18µM*	-42%	?	?
COc1ccc(NC(=O)CN2CCCN(Cc3ccc(Cl)cc3)S2(=O)=O)cc1Cl	10µM*	?	12µM*	-21%	/	/
Cc1ccc2c(c1)N(CCC(=O)NC1CCCCC1C)C(=O)CO2 (stereo unspecified)	1%	23%	-1%	-13%	11%	18%
CC(=O)n1c2ccccc2c2ccccc21	-20%	-1%	14%	7%	8%	3%
COc1ccc(C(CNC(=O)c2ccc(Br)o2)N2CCN(C)CC2)cc1 (stereo unspecified)	0%	7%	-15%	-13%	-9%	0%
CCN(CC(=O)Nc1cc(S(=O)(=O)N2CCCCC2)ccc1Cl)Cc1ccccc1	18µM*	0%	16µM*	-9%	0%	-23%
COc1cccc(NC2=CC(c3ccc(C(C)C)cc3)N(c3cccc(OC)c3)C2=O)c1 (stereo unspecified)	?	-16%	?	-14%	/	/
CCC(Cc1ccccc1)NC(=O)CSc1ccsc1[N+](=O)[O-] (stereo unspecified)	?	14%	-29%	3%	1%	0%
O=C(COC(=O)COc1cccc(Br)c1)Nc1ccc(F)cc1F	11%	-1%	-8%	7%	-1%	1%
SMILES	DT40 TDP1 no CPT	TGFb SMAD3 inh	DT40 TDP1 CPT	HepG2 viability	HT1080-NT tox	HT1080 IDH1KD tx
COc1ccc(OC)c(NC(=O)c2ccc3c(=O)n(CCc4ccccc4)c(=S)[nH]c3c2)c1	?	-6%	?	-23%	1%	-12%
CCN(CC)c1ccc(C(NC(=O)C(C)C)c2ccc3cccnc3c2O)cc1 (stereo unspecified)	2.9µM*	?	2.9µM*	-23%	?	?
COc1ccc(N2CCN(CCNC(=O)c3ccc4c(c3)[nH]c(=S)n3c5ccccc5nc43)CC2)cc1	2.1µM*	16%	4.6µM*	-39%	?	-29%
CC1=C(C(=O)OCCC(C)C)C(c2ccc3c(c2)OCO3)NC(=O)N1 (stereo unspecified)	?	-17%	?	-31%	-7%	-13%
Cc1cc(NC(=O)CC#N)n(-c2ccccc2)n1	9%	-13%	-3%	-34%	-4%	2%
Cn1nnnc1SCCCNCc1ccc(-c2ccc(Br)cc2)o1	?	?	21µM*	-65%	/	/
CCS(=O)(=O)N1CCC(C(=O)N2CCN(Cc3ccccc3)CC2)CC1	0%	17%	-1%	4%	23%	13%
COc1ccc(C(=O)N/N=C/c2c(CO)cnc(C)c2O)cc1	23µM*	-9%	5.8µM*	-19%	-14%	-18%
CCN(CC)S(=O)(=O)c1ccc(NC(=O)c2nn(C)c3c2CSc2ccccc2-3)cc1	18µM*	2%	?	-25%	/	/
NC(=O)CN1C(=O)C(O)(CC(=O)/C=C\C=C\c2ccccc2)c2ccccc21 (stereo unspecified)	?	2%	?	-12%	2%	-1%
Cc1cccc(C)c1NC(=S)N1CCC(c2ccccc2)C1 (stereo unspecified)	?	-9%	-2%	-11%	-4%	2%
CC[C@]1(C(=O)OC)[C@H]2C(=O)N(C)C(=O)[C@H]2[C@H]2CN(C)C(=NC3CCCCC3)N21	-7%	-21%	0%	5%	13%	7%
O/N=C1\CC/C(=N\O)c2nn(-c3ccccc3Cl)nc21	?	-18%	?	-16%	8%	-6%
C=C1C(=O)C23CCC4C(C)(C(=O)OC)CCCC4(C)C2CCC1(O)C3 (stereo unspecified)	0.52µM*	3.2µM*	0.65µM*	2.8µM*	9.2µM*	2.3µM*
OC[C@@H]1CN(Cc2ccc(Cl)cc2)C[C@H](n2cnc3c(Nc4ccccc4)ncnc32)O1	?	?	?	-25%	?	?
Cc1cc2ccccc2n1CCNC(=O)c1cccc(Cl)c1	7.3µM*	-11%	15µM*	-21%	/	/
COc1cc(C2CC(=O)Oc3c(C(CCN4CCCC(C)C4)c4ccc(N(C)C)cc4)c(OC)cc(OC)c32)cc(OC)c1OC (stereo unspecified)	-29%	-10%	-29%	-5%	-6%	-1%
COc1ccc(NC(=O)COC(=O)C2CC2)cc1S(=O)(=O)N1CCCCC1	9%	1%	-3%	-2%	0%	-8%
